# A number with no mark means an inactive call. Results filed as inconclusive are left out. Entries that show only a call come without a potency. Calls of active or inactive are those of the source. The call rests on the fitted dose curve; in most records, active means well fitted curve in the direction sought with a large enough effect; inconclusive means small, poorly fitted or top-dose-only effect, or another doubt; inactive means no such curve, though single readings can be large; an effect the other way counts as inactive or inconclusive.
# Assays:
# [1] = target: Glutathione peroxidase 1 (Homo sapiens) (UniProt P07203); assay: Primary qHTS Assay for Inhibitors of Recombinant Selenoprotein Glutathione Peroxidase 1 (GPX1) (AID 1845191); further: nearly all actives have a fitted effect of over 65% in size
# Chain of Glutathione peroxidase 1 (Homo sapiens) (P07203 whole entry, looked up): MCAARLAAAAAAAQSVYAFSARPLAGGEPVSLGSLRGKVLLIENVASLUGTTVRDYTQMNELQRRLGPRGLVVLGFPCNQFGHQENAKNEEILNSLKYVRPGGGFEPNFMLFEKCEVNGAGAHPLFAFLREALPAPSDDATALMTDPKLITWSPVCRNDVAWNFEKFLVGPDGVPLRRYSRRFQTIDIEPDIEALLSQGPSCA
# Method in brief: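 Recombinant GPX1 (10 nM final) was preincubated with compound for 30 min at room temperature, then reacted with 1 mM GSH, 0.5 mM CHP, 0.5 mM NADPH and 100 nM glutathione reductase; NADPH fluorescence (340/450 nm) was read at 0 and 15 min.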
# [2] = target: Phospholipid hydroperoxide glutathione peroxidase GPX4 (Homo sapiens) (UniProt P36969); assay: Primary qHTS Assay for Inhibitors of Recombinant Selenoprotein Glutathione Peroxidase 4 (GPX4) (AID 1845192); further: nearly all actives have a fitted effect of over 65% in size; on activity change, negative = inhibition: series mostly up to about 50 µM
# Chain of Phospholipid hydroperoxide glutathione peroxidase GPX4 (Homo sapiens) (P36969 whole entry, looked up): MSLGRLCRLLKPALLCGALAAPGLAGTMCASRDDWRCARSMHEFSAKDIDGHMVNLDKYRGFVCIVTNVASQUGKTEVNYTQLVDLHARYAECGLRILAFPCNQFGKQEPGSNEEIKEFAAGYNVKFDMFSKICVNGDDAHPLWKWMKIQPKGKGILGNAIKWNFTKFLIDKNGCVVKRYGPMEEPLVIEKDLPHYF
# Method in brief: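 GR-coupled readout: 100 nM GR, 1 mM GSH, 0.5 mM NADPH; NADPH fluorescence (ex 340/em 450 nm) read at t=0 and after 15 min RT. GPX4 200 nM, preincubated 30 min with compound; substrate 0.5 mM CHP.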
# [3] = target: Luciferin 4-monooxygenase (Photinus pyralis) (UniProt P08659); assay: Primary firefly luciferase (FLuc) qHTS assay for identification of artifact compounds. (AID 1845220); further: nearly all actives have a fitted effect of over 60% in size; further: potency means the concentration at half of the fitted maximal effect; on activity change, negative = inhibition: series mostly up to about 54 µM
# Method in brief: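 qHTS, 15 min compound preincubation with substrate (10 uM luciferin, 10 uM ATP) at RT, then 10 nM FLuc; 5 min; luminescence; % inhibition vs no-enzyme/DMSO controls, 4-parameter Hill fit.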
# [4] = Primary fluorescence-based thiol-reactive (MSTI) qHTS assay for identification of artifact compounds. (AID 1845221); further: nearly all actives have a fitted effect of over 65% in size; further: potency means the concentration at half of the fitted maximal effect;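 on activity change, negative = thiol reactive: series mostly up to about 54 µM; thiol-reactive compounds lower the probe fluorescence signal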
# Method in brief: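 First, 4 uM MSTI in 2% DMSO/PBS pH 7.4 was dispensed; next, compounds were added; then plates sat 1 h at room temperature without light. Finally, emission at 598 nm was recorded.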
# [5] = tested on: Nanoluciferase (engineered Oplophorus gracilirostris luciferase); assay: Primary Nanoluciferase (NLuc) qHTS assay for identification of artifact compounds. (AID 1845222); further: series mostly up to about 54 µM
# Method in brief: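 Luminescence read-out of secreted NLuc in S16 cell conditioned medium (1:55); compounds tested with 15 min RT preincubation, then Nano-Glo substrate 1:100, 5 min. % inhibition vs no-enzyme and DMSO controls, 4-parameter Hill fit.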
# [6] = Primary redox qHTS assay for identification of artifact compounds. (AID 1845223)
# Method in brief: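 Amplex Red (25 uM) and HRP (250 mU/mL) in HBSS, with compounds for 15 min, then 250 uM DTT for 30 min, room temperature, dark. Fluorescence 525/598 nm read; normalized to DMSO and 10 uM DA3003; Hill fit.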
Structure (SMILES),Potency [1],Potency [2],Potency [3],Potency [4],Potency [5],Potency [6],"activity, negative = inhibition [1]","activity change, negative = inhibition [2]","activity change, negative = inhibition [3]","activity change, negative = thiol reactive [4]","activity, negative = inhibition [5]",redox activity (% of DA3003) [6]
N#Cc1ccc(O[C@@H]2c3ccccc3C[C@H]2N2CCC[C@@H](N)C2)c(Cl)c1,inactive,inactive,inactive,inactive,inactive,inactive,,,,,,
C=CC(=O)N1CCC(Oc2cc3c(Nc4ccc(Cl)c(Cl)c4F)ncnc3cc2OC)CC1,inactive,inactive,inactive,inactive,inactive,inactive,,,,,,
C=C1C(=O)O[C@@H]2C[C@H](C)C3=CC(=O)[C@H](O)[C@@]3(C)C[C@H]12,inactive,inactive,inactive,11.9 µM (active),inactive,inactive,,,,,,
CCCC(=O)C1(c2ccccc2)CCN(C(=O)[C@@H](Cc2ccc(OC)cc2)NC(=O)[C@@H](N)Cc2cncn2C)CC1,inactive,inactive,inactive,inactive,inactive,inactive,,,,,,
Cn1cc(-c2cnn3c(N)c(Br)c([C@@H]4CCCNC4)nc23)cn1,inactive,inactive,inactive,inactive,inactive,inactive,,,,,,
O=C(C(Cc1cccc(C(F)(F)F)c1)NS(=O)(=O)c1cc(F)c2c(c1)CCNC2)N1CCCC1 (centres undefined),inactive,inactive,inactive,inactive,inactive,inactive,,,,,,
CC(=O)c1ccc2c(c1)[C@H](NC(=O)c1ccc(F)c(Cl)c1)[C@H](O)C(C)(C)O2,inactive,inactive,inactive,inactive,inactive,inactive,,,,,,
C/C=C/C=C/C=C/C(=O)O[C@@H]1C=C(CO)C(O)(C(=O)OC)[C@@]2(C)CCCC(C)(C)C12 (some centres undefined),inactive,inactive,inactive,inactive,inactive,inactive,,,,,,
CN1CCN(C(=O)CN[C@@H]2C[C@H]2c2ccc(OCc3ccccc3)cc2)CC1,inactive,inactive,inactive,inactive,inactive,inactive,,,,,,
CC(C)S(=O)(=O)Nc1ccc(F)c(C(=O)c2c[nH]c3ncc(-c4cccnc4)cc23)c1F,inactive,inactive,inactive,inactive,inactive,inactive,,,,,,
C/C=C(\C)C(=O)O[C@H]1C=CC(=O)O[C@H]1/C=C/[C@@H](O)[C@H](C)O,inactive,inactive,inactive,inactive,inactive,inactive,,,,,,
CNC(C)C(=O)NC(C(=O)N1CCCC1C(=O)Nc1snnc1-c1ccccc1)C1CCCCC1 (centres undefined),inactive,inactive,inactive,inactive,inactive,inactive,,,,,,
CC(C)/C=C1\NC(=O)C(C(C)C)n2c1nc1ccccc1c2=O (centres undefined),inactive,inactive,inactive,inactive,inactive,inactive,,,,,,
C=C1C(=O)O[C@@H]2/C=C(\C)CC/C=C(\C)CC[C@@H]12,inactive,inactive,inactive,inactive,inactive,inactive,,,,,,
C/C=C(/C)C(=O)OC1CC(C)(C)CC2C3=CCC4C5(C)CCC(O[C@@H]6O[C@H](C(=O)O)[C@@H](O)[C@H](O)[C@H]6O[C@@H]6O[C@H](CO)[C@H](O)[C@H](O[C@@H]7OC[C@H](O)[C@H](O)[C@H]7O[C@@H]7O[C@H](CO)[C@@H](O)[C@H](O)[C@H]7O)[C@H]6O)C(C)(C)C5CCC4(C)C3(C)C(O)C(O)C12CO (some centres undefined),,,,,,,-3.11% [at 9.52 µM],-1.81% [at 9.73 µM],1.87% [at 11.6 µM],199% [at 11.5 µM],4.03% [at 11.6 µM],15.7% [at 11.5 µM]
CCC(C)C1NC(=O)C(Cc2ccccc2)NC(=O)C(CCCCCC(=O)C(O)CO)NC(=O)C2CCCCN2C1=O (centres undefined),inactive,inactive,inactive,inactive,inactive,inactive,,,,,,
Cc1ccc(-c2cn3c4c(sc3n2)CCCC4)cc1,inactive,inactive,0.19 µM (active),inactive,inactive,inactive,,,,,,
C=C1CC[C@H]2C(=C)CC[C@H]3C(=C)C(=O)O[C@@H]3[C@@H]12,inactive,inactive,inactive,inactive,inactive,inactive,,,,,,
CC(=O)OC1CC(O)(C(C)C)C2C(OC(=O)c3ccc(O)cc3)C=C(C)C(=O)CC12C (centres undefined),inactive,inactive,inactive,inactive,inactive,inactive,,,,,,

# Source: PubChem BioAssay (NCATS)
